# Substitutions are numbered along the chain they refer to. Over roughly 24,000 sequences, “enrichment r” has its median near 0.99; the highest 2% begin near 3.7. The sample holds the highest values, similar sequences and a random draw of the others, so the mix is not that of the screen.
# T1: UNK ZnF1-3 (human, UniProt Q9C0B0 31-174)
# T1 sequence: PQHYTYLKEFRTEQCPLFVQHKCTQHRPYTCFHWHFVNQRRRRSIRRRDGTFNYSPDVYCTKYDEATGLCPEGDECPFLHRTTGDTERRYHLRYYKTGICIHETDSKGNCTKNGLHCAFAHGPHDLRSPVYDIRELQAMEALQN
# B1: 23382874_23385586_565_CDS_ENSMUSG00000026158_ENSMUST00000027343|mouse|control|control (ssRNA)
# RNA: GGGAGUUCUACAGUCCGACGAUCUUCUCUCAGGGGGAAAAGCCAUUGGAUGUACGUGUGGUUGUGCUCCAGCUUCUCGUAGUCCCCUUUCCACUUAUUUAGAACCUCUUCAAUGUAAACACCAUCCGGCUUAAAUGGAAUUUUCAACAGAGGAUUGAGCAUCA
# B2: chr1:39494447:39494448:+_ENSG00000168653_ENST00000372967|hu_mus|hu_hu_hu_mus_False|58_68 (ssRNA)
# RNA: GGGAGUUCUACAGUCCGACGAUCGCACCGAGCGGCGUUCUUAUAGGGCUGUUCUGCGCUUAGGAACGUCAACCAUCGAUCUAUGUUGAUGCCCAGCUUUUUCUGUAUGUCAAGGAAAGGCAUGGCUCUGCAGUGCCCUUGUCACAACAGAGGAUUGAGCAUCA
# B3: chr3:179287964:179287965:+_ENSG00000136518_ENST00000429709|hu_hu|hu_hu_hu_mus_True|38_38 (ssRNA)
# RNA: GGGAGUUCUACAGUCCGACGAUCCUUGAGUGGUGAGAUGGCCUCCAUGUUCUCCCUGGGCACGCGGAGGGCAUUGGUGUCUAUGUAGUAGGUGGGCCCGCCUUGUUUGCCUUUGUCACCAUCAAUCUCCAUCAUUGUACUUCCCAACAGAGGAUUGAGCAUCA
# B4: chr1:58468927:58468928:-_ENSMUSG00000026034_ENSMUST00000148330|mus_hu|FALSE|FALSE (ssRNA)
# RNA: GGGAGUUCUACAGUCCGACGAUCAAUUACUGAAAAAGAUGUUCAUUACCUUAGCUAUGUACUUAAUGAACCAAAUUACCCAAACAAAAUAAACAUGGCAAUAUAAAAAUGUUAAGAAUUUACAAAGCUGUACAAAAUAACUUACAACAGAGGAUUGAGCAUCA
# B5: chr1:58468927:58468928:-_ENSMUSG00000026034_ENSMUST00000148330|mus_mus|mus_mus_mus_hu_False|18_88 (ssRNA)
# RNA: GGGAGUUCUACAGUCCGACGAUCAAUUACUGAAAAAGAUGUUCAUUUAUUUGGUUUUGUACUUAAUGAACCAAAUUACCCAAACAAAAUAAACAUGGCAAUAUAAAAAUGUUAAGAAAAUAACUUACUGUACAAAAUAACUUACAACAGAGGAUUGAGCAUCA
# B6: chr1:185277986:185277987:-_ENSG00000116679_ENST00000392007|hu_mus|FALSE|FALSE (ssRNA)
# RNA: GGGAGUUCUACAGUCCGACGAUCCUGCUUGACUCGGUCCAUCUUCAGCUUCUUGGCUGCAGAAUAAACAUCUUUUACUAAUUCCUUAUCAGCUUUCAACUGAGCCGUGUAUGCAUAAUUCAGCAAGACUUCAACAGCUUCUGGCAACAGAGGAUUGAGCAUCA
# B7: chr13:100194382:100194383:-_ENSMUSG00000052727_ENSMUST00000064762|mus_hu|FALSE|FALSE (ssRNA)
# RNA: GGGAGUUCUACAGUCCGACGAUCUCCUGUAAAUGAAAACAUUUGUUAAAAAGUUCAUCUAUGAAAAGUUCUCACAUAUCUUAAAAAAAAAAUUCUUCUGUACACUUGUUCCCAUAAUUAUGUUGAAAUUAAUGGAAAAUUUAACAACAGAGGAUUGAGCAUCA
# B8: chr11:57926588:57926589:+_ENSMUSG00000020515_ENSMUST00000020822|mus_hu|FALSE|FALSE (ssRNA)
# RNA: GGGAGUUCUACAGUCCGACGAUCGUCAAUCCCUUCCUCUUCAUGCUUCUGAAACUGUAGUCCUGAGUUAGCAAGGAGAUCUAUGGAAUCCUGGGAGUACAUGUCCUCUGUAAGGUUAAAUUUGAAAUUGAACUGCCAAGUAUUCAACAGAGGAUUGAGCAUCA
# B9: chr4:54876292:54876293:-_ENSG00000109220_ENST00000263921|perfect_dup|motif|central (ssRNA)
# RNA: GGGAGUUCUACAGUCCGACGAUCCUAUAAAUAAAGUAAAUGCUAAUCUGGUCGAAAAAUCGGUGUCUUUGGUAAAAAUUCGGUGAGGAUGACAUAUUCCAUCAUGUUAUUCGUUUCACAUUUCCUUUUGCUCAGUCUCCAAUGCAACAGAGGAUUGAGCAUCA
# B10: chr13:100194382:100194383:-_ENSMUSG00000052727_ENSMUST00000064762|mus_mus|FALSE|FALSE (ssRNA)
# RNA: GGGAGUUCUACAGUCCGACGAUCUCCUGUAAAUGAAAACAUUUGUUAAAAAGUUCAUCUAUGAAAAGUUCUCGAGUAGCUAAAAAAAAAAAAAAAAAAAAAAAAAAUCUUCUGUACAUGUGUUCCCAUGUGUUGAAAUUAAUGCAACAGAGGAUUGAGCAUCA
# B11: chr15:80390846:80390847:+_ENSG00000086666_ENST00000559775|hu_hu|FALSE|FALSE (ssRNA)
# RNA: GGGAGUUCUACAGUCCGACGAUCCUGUCCUGUAUCUUGAGACAGACAUUAGCUUUCUGCCUUCCCUAUUCUCAUAAGCAGCUACUUAAAAGUUUUGAAUUUUAUGCAAGAAAACAUUUUAAAGCCUUCUGUGUUUUACUGCAGCAACAGAGGAUUGAGCAUCA
# B12: chr13:100194382:100194383:-_ENSMUSG00000052727_ENSMUST00000064762|mus_mus|motif|central (ssRNA)
# RNA: B10 RNA with U80G, A81G
# B13: 53612100_53613521_5214_CDS_ENSG00000086758_ENST00000262854|human|control|control (ssRNA)
# RNA: GGGAGUUCUACAGUCCGACGAUCAGAGCGAUCAUCAAACCAGCGCCAGUUGUUGCUGUUGGAUUGCAGGUACUUAGUCAUCUGGGCUCUCCUUUUUGAGGAGAUGGCUGUCUUUUCAUAGAAAUCAAUCAGGAGCAACACUGGCAACAGAGGAUUGAGCAUCA
# B14: chr1:163117127:163117128:-_ENSG00000143248_ENST00000313961|hu_hu|motif|central (ssRNA)
# RNA: GGGAGUUCUACAGUCCGACGAUCGCAGGGUUAUUAUGGAGGAAAUAACUCACAGGAUGAUUUCAUAGCCUGGCUAAAUUACGGCUUGAUUAACUCCUGAUAAAACUCAGAGCGCACAAAGCGAGGCAGAGAAUCCUUUUCCAUCAACAGAGGAUUGAGCAUCA
# B15: chr7:140404665:140404666:+_ENSG00000090266_ENST00000247866|hu_hu|hu_hu_hu_mus_False|28_98 (ssRNA)
# RNA: GGGAGUUCUACAGUCCGACGAUCUGCUCCUACUCGUAGGCUGAGUCUACAGUGUCAGUCCUCGUCAUCAGGAGGGAUUCCCAGUUCUUCAUCUGUCCACUGUGAAGGAUCAGGAUAUGAAAAGUGACCCAGCACAGCAUCCGACAACAGAGGAUUGAGCAUCA
# B16: chr9:34402745:34402746:-_ENSG00000164970_ENST00000297620|hu_hu|motif|central (ssRNA)
# RNA: GGGAGUUCUACAGUCCGACGAUCGGGGACGACCAGCCUUGUUCGGGCCAUGACAUUGUUCUUCUUGGGUUGCUGGUUGACAGGGCGGCCCAUGCUGCCAUUCUUCAGGGAGCCCUUCCGGGCCAGCUCCCGCUGCUUCUCCUCCAACAGAGGAUUGAGCAUCA
# B17: chr2:153237265:153237266:-_ENSMUSG00000061411_ENSMUST00000109784|mus_mus|mus_mus_mus_hu_False|98_98 (ssRNA)
# RNA: GGGAGUUCUACAGUCCGACGAUCAAAAAAAAAAAAAGAAAAGUGUCCUUGUGCCCAAAGUCUCAGGUGCUUGGAGUGUGGCUAGAAACAGCUCUUUUGGAUCCCACCUCUUUCAAAAACAAAAUGUACCAACUGGUGAGGCAGCAACAGAGGAUUGAGCAUCA
# B18: chr2:153237265:153237266:-_ENSMUSG00000061411_ENSMUST00000109784|mus_mus|mus_mus_mus_hu_False|1_98 (ssRNA)
# RNA: B17 RNA with G137A, A138G, G140C, C141A, A142G
# B19: chr2:153237265:153237266:-_ENSMUSG00000061411_ENSMUST00000109784|mus_mus|mus_mus_mus_hu_False|1_108 (ssRNA)
# RNA: B17 RNA with A32G, G37A, G137A, A138G, G140C, C141A, A142G
# B20: chr11:86532819:86532820:-_ENSMUSG00000047126_ENSMUST00000103186|perfect_dup|FALSE|FALSE (ssRNA)
# RNA: GGGAGUUCUACAGUCCGACGAUCCAUGGCUCUGAGACAUUCUAGGGAGUCUUCUACUGAUAAGGAACCAAAGUAGUUGACUAACCACUCAGGGUUAAGAAGAUGGGUGUGAACCACUGCACGUUUUAUAUCAUAUAAAUCAGUCAACAGAGGAUUGAGCAUCA
# B21: chr1:39494564:39494565:+_ENSG00000168653_ENST00000372967|hu_hu|hu_hu_hu_mus_True|18_38 (ssRNA)
# RNA: GGGAGUUCUACAGUCCGACGAUCAUGCAUUCGCCUCAUCGUUUUGUACCGAAGCAAGCACUCUUCGAAGUCAUCGAACUCUAUCUUGCACUCCUUUUCUGCCCGAGUCCCACCGAUUCCAUGUGCACACUCUAUCCACUCUUUCAACAGAGGAUUGAGCAUCA
# B22: chr14:89338683:89338684:+_ENSG00000165533_ENST00000346301|hu_hu|hu_hu_hu_mus_False|48_58 (ssRNA)
# RNA: GGGAGUUCUACAGUCCGACGAUCGUGGUUGUUGUGGACCAGGGCCAGCCUGAAGCAUUGGUGGGCCAAGUUUGUAUCUCCUAUUCCCACAGCUACAUGCCCCAGGUUGUACCAGACAUCAGCUGCCUCUUCUUCAUUUUCAGCCAACAGAGGAUUGAGCAUCA
# Target: T1, UNK ZnF1-3
# Assay: nsRBNS (natural sequence RNA bind-n-seq); RBNS binding buffer (assumed for nsRBNS): 25 mM Tris pH 7.5, 150 mM KCl, 3 mM MgCl2, 0.01% Triton X-100, 500 ug/ml BSA, 20 U/ml SUPERase-In, 4 C; UNK is unkempt and MSI1 is Musashi-1; names of the RNAs are library labels; protein concentration not given here; high values mean tight binding
row,Binder,binding signal [enrichment R]
1,B1,0.65
2,B2,0.515
3,B3,0.571
4,B4,1.24
5,B5,6.29
6,B6,0.806
7,B7,1.06
8,B8,1.01
9,B9,1.46
10,B10,5.73
11,B11,0.755
12,B12,5.84
13,B13,1.05
14,B14,1.52
15,B15,0.773
16,B16,0.859
17,B17,3.61
18,B18,4.8
19,B19,4.2
20,B20,1.15
21,B21,0.624
22,B22,0.726

# — PMC12136788
